Laboratory results from the supplement of paper PMC11732987, “Enantioselective OTUD7B fragment discovery through chemoproteomics screening and high-throughput optimisation” (Communications Chemistry, 2025).

Tests used:
Assay in all cases: log2 ratio of Biotin-Ahx-Ub-VS probe labelling (fragment/DMSO); higher = less target engagement (more negative = stronger competition), active = hit call of the paper (q ≤ 0.05, log2 ratio ≤ -1)
Settings in all cases: compound concentration: 200 uM; treatment time: 3 h
OTUD6B = target: T1, OTUD6B (UniProt Q8N6M0)
T1 sequence (whole entry): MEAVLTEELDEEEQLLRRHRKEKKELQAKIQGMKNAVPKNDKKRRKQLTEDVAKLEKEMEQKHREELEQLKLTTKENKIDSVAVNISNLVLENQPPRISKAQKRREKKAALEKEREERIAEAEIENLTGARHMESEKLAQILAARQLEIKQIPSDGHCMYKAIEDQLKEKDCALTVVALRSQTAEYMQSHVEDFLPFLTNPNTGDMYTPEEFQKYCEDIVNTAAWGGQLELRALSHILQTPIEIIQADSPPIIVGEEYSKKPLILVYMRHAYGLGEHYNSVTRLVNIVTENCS
In short: (§1)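 Labelling with Biotin-Ahx-Ub-VS (0.5 µM final, 1 h) followed a 3 h triplicate treatment of HEK293T lysate (495 µg per sample, Tris/CHAPS/IGEPAL buffer with protease inhibitors) with fragment at 200 µM or vehicle. Labelled DUBs were NeutrAvidin-enriched, digested with LysC and trypsin, and run by diaPASEF LC-MS/MS. The values, average log2 fragment/vehicle ratios by unpaired t-test, come from global-median-normalised Spectronaut label-free quantities. Proteins with ≥2 unique peptides were used.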

OTUD7B = target: T2, OTUD7B (UniProt Q6GQQ9)
T2 sequence (whole entry): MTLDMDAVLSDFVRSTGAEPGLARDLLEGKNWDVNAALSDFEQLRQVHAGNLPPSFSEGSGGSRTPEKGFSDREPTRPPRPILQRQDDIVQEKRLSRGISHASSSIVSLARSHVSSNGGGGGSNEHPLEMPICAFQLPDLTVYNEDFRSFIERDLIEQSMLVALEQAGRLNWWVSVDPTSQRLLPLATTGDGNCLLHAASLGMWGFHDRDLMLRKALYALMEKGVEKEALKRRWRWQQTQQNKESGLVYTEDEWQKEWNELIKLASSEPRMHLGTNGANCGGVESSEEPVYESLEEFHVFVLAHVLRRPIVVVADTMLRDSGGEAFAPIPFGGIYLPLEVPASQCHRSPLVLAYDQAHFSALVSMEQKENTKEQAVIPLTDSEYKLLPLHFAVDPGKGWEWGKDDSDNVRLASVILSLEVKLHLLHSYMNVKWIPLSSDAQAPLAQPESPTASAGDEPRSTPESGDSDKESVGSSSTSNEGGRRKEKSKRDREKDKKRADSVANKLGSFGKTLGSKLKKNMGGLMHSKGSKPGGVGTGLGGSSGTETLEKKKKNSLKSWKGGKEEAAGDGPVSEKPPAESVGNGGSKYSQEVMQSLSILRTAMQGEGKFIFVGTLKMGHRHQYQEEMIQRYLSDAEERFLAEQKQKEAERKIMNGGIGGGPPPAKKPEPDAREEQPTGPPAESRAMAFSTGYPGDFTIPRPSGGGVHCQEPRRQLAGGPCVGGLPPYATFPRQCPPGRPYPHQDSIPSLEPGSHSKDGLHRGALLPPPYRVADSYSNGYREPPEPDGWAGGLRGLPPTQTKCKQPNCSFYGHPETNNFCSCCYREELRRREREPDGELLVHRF
In short: as §1

PRPF8 = PRPF8 (UniProt Q6P2Q9)
In short: as §1

PSMD7 = target: T3, PSMD7 (UniProt P51665)
T3 sequence (whole entry): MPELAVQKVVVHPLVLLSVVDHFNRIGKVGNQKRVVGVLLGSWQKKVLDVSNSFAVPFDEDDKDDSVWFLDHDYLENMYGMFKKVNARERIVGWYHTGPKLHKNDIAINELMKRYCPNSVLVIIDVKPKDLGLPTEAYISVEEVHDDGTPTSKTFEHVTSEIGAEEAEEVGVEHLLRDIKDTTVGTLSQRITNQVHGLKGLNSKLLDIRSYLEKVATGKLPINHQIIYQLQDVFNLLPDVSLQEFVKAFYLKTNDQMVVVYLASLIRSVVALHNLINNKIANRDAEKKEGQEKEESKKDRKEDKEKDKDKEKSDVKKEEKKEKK
In short: as §1

UCHL1 = UCHL1 (UniProt P09936)
In short: as §1

UCHL3 = target: T4, UCHL3 (UniProt P15374)
T4 sequence (whole entry): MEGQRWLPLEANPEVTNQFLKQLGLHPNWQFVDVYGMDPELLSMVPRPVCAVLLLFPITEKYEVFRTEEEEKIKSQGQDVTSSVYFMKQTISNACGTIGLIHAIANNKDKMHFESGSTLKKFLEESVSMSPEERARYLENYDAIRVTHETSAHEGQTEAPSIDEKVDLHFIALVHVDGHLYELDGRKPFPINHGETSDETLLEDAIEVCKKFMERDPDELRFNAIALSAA
In short: as §1

UCHL5 = target: T5, UCHL5 (UniProt Q9Y5K5)
T5 sequence (whole entry): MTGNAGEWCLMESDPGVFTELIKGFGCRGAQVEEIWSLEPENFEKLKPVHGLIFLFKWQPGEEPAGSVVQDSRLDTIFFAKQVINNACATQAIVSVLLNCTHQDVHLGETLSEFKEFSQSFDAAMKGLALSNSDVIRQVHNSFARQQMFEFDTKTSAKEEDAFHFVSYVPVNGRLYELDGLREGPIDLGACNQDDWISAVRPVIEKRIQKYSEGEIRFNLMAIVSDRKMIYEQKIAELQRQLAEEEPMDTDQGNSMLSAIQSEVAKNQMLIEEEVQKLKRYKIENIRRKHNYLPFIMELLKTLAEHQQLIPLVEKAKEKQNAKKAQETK
In short: as §1

USP10 = USP10 (UniProt Q14694)
In short: as §1

USP15 = target: T6, USP15 (UniProt Q9Y4E8)
T6 sequence (whole entry): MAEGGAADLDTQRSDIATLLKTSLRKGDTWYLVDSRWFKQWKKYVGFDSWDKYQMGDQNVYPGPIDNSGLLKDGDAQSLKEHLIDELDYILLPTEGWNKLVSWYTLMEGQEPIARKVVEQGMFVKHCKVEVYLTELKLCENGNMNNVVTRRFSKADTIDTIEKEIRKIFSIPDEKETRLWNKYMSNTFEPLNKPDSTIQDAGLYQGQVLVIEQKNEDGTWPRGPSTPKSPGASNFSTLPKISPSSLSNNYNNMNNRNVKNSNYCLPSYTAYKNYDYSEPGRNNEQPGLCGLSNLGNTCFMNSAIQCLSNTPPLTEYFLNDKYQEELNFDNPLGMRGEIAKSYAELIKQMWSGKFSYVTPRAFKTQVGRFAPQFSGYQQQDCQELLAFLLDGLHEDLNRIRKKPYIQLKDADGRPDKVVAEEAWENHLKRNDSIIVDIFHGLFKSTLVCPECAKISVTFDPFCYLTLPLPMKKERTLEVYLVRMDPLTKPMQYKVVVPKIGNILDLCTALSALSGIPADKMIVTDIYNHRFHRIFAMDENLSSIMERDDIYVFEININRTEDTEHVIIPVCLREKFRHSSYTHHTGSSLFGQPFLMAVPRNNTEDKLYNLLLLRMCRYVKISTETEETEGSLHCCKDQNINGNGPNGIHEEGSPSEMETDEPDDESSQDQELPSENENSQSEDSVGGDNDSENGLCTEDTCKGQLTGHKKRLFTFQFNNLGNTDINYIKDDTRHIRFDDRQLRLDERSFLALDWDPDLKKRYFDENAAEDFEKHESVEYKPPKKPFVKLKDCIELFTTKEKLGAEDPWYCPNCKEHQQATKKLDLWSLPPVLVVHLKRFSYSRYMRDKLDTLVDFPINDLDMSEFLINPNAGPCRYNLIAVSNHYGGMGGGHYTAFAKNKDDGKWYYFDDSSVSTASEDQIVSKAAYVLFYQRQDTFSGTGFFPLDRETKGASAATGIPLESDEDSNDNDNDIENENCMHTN
In short: as §1

USP16 = USP16 (UniProt Q9Y5T5)
In short: as §1

Measured: log2 ratio of Biotin-Ahx-Ub-VS probe labelling

Sequence of UCHL1 (P09936 whole entry, looked up): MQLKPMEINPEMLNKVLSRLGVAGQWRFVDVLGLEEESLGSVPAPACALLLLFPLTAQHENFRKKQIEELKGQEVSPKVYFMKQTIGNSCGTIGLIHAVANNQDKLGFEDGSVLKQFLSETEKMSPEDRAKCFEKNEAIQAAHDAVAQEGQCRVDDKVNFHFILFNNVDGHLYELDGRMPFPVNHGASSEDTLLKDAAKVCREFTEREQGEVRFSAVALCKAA
Sequence of USP10 (Q14694 whole entry): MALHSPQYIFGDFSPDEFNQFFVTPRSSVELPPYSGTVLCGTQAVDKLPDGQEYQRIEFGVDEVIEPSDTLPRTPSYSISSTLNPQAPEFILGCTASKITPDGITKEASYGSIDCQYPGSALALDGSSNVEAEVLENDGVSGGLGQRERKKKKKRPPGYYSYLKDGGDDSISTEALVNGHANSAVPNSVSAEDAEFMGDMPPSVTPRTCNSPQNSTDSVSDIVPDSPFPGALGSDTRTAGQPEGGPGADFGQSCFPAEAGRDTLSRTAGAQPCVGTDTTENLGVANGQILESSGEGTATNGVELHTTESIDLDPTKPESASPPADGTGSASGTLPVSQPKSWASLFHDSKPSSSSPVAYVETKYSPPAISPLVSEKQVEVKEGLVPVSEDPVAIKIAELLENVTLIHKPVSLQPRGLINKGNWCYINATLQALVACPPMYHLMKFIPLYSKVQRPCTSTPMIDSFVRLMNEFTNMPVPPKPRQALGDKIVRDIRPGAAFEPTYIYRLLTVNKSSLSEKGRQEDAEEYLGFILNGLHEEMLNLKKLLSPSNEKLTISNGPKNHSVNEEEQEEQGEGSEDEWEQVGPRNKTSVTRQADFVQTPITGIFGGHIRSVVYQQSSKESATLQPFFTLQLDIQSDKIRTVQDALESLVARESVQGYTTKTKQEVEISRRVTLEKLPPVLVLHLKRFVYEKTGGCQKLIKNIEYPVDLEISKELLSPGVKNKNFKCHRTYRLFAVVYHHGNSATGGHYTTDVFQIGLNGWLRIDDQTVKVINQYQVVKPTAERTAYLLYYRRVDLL
Sequence of USP16 (Q9Y5T5 whole entry, looked up): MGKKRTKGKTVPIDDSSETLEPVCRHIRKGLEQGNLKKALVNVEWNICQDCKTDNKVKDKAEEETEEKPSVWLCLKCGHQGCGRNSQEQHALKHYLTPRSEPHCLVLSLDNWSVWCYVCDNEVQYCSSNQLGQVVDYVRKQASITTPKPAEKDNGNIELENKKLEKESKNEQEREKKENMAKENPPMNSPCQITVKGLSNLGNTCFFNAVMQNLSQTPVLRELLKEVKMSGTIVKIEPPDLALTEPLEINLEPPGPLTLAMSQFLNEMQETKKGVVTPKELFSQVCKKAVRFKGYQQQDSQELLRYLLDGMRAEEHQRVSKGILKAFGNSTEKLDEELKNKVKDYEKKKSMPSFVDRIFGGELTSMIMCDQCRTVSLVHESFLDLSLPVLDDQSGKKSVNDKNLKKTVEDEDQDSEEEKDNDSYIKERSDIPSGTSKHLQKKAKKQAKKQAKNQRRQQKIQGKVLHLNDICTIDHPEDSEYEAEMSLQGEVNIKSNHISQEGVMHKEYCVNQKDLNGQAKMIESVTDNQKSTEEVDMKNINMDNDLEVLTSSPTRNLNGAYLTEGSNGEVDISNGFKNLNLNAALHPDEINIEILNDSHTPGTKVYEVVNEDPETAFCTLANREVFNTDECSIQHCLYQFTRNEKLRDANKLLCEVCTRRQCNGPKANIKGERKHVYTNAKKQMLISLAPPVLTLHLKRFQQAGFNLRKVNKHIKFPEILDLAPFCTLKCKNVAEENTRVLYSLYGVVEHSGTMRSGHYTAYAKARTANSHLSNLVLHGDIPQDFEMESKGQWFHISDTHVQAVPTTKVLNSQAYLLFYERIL

CC(c1ccccc1)N(C)C(=O)CCl (stereo not given)
inactive: OTUD6B 0.00154 | OTUD7B -0.433 | PRPF8 -0.049 | PSMD7 0.0333 | UCHL1 -0.925 | UCHL3 0.257 | UCHL5 -0.0435 | USP10 -0.134 | USP15 -0.334 | USP16 -0.635
